PubChem BioAssay (NCI)
The panel holds about 79,000 compounds, 15% with a hit somewhere; the sample as a whole holds those more often. The source made the active and inactive calls. Rule as the data show it: active = growth inhibition above about 70%; inactive = the rest.

Assays:
[1] = NCI Yeast Anticancer Drug Screen. Data for the rad52 strain (AID 147);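 also: 0% = growth of vehicle-treated control cultures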; conditions: S. cerevisiae rad52 mutant growth inhibition, hits give high values
Procedure, shortened: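 Here a repair-compromised yeast strain receives each compound; its growth is then quantified and normalised to vehicle-only controls.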

[2] = NCI Yeast Anticancer Drug Screen. Data for the wt1 strain (AID 149);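 also: 0% = growth of vehicle-treated wt1 cultures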; conditions: S. cerevisiae wt1 strain (SPY 50644) growth inhibition, hits give high values
Procedure, shortened: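 Compounds are added to wt1 yeast cultures. Growth is then measured. Inhibition is expressed relative to vehicle-treated controls.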

[3] = NCI Yeast Anticancer Drug Screen. Data for the rad50EPP+ strain (AID 151);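 also: 0% = growth of vehicle-treated control cultures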; conditions: S. cerevisiae rad50 mutant strain, hits give high values
Procedure, shortened: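 Read-out is yeast growth inhibition relative to vehicle; cells used were the rad50EPP+ strain.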

[4] = NCI Yeast Anticancer Drug Screen. Data for the mgt1 strain (AID 153); conditions: S. cerevisiae mgt1 mutant growth inhibition, hits give high values
Procedure, shortened: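 Measured: inhibition of mgt1 yeast growth by compound, normalized to vehicle-treated cultures.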

[5] = NCI Yeast Anticancer Drug Screen. Data for the rad50 strain (AID 155);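 also: 0% = growth of vehicle-only cultures of the same strain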; conditions: S. cerevisiae rad50 strain growth inhibition, hits give high values
Procedure, shortened: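 Inhibition values express reduced yeast growth in compound-treated cultures relative to vehicle-treated controls.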

[6] = NCI Yeast Anticancer Drug Screen. Data for the mec2-1 strain (AID 157); conditions: S. cerevisiae mec2-1 strain, hits give high values
Procedure, shortened: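 Using mec2-1 yeast: add compound, measure growth, express inhibition versus vehicle-treated cultures.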

[7] = NCI Yeast Anticancer Drug Screen. Data for the rad14 strain (AID 159);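 also: 0% = growth of vehicle-treated control cultures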; conditions: S. cerevisiae rad14 strain growth inhibition, hits give high values
Procedure, shortened: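 A mutant yeast strain defective in DNA damage repair is treated with compound; inhibition of its growth is scored against untreated, vehicle-exposed cultures.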

[8] = NCI Yeast Anticancer Drug Screen. Data for the sgs1 mgt1 strain (AID 161);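 also: 0% = growth of cultures given vehicle only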; conditions: S. cerevisiae sgs1 mgt1 strain, hits give high values
Procedure, shortened: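 Percent growth inhibition was derived by comparing compound-exposed mutant yeast with vehicle-exposed cultures. The strain carries alterations in DNA damage repair.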

[9] = NCI Yeast Anticancer Drug Screen. Data for the CLN2oe strain (AID 163);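 also: 0% = growth of vehicle-only control cultures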; conditions: S. cerevisiae CLN2oe strain, hits give high values
Procedure, shortened: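 Whole-cell yeast growth assay. A strain engineered for altered cell-cycle control received compound, and inhibition relative to vehicle-treated cultures was recorded.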

[10] = NCI Yeast Anticancer Drug Screen. Data for the cln2 rad14 strain (AID 165);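 also: 0% = growth equal to vehicle treated cultures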; conditions: S. cerevisiae cln2 rad14 strain, hits give high values
Procedure, shortened: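 Yeast strain cln2 rad14, bearing defects in cell cycle control and DNA repair, serves as the test system; values reflect growth inhibition compared with vehicle.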

[11] = NCI Yeast Anticancer Drug Screen. Data for the bub3 strain (AID 167); conditions: S. cerevisiae bub3 mutant strain, hits give high values
Procedure, shortened: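 Steps: expose the mutant yeast strain to compound; grow alongside vehicle-treated cultures; measure growth; express inhibition against the vehicle cultures.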

[12] = NCI Yeast Anticancer Drug Screen. Data for the wt2 strain (AID 169);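 also: 0% = growth of vehicle-treated yeast cultures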; conditions: S. cerevisiae wt2 strain growth inhibition, hits give high values
Procedure, shortened: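 Treated yeast vs. vehicle-treated yeast: growth inhibition determined.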

[13] = NCI Yeast Anticancer Drug Screen. Data for the mlh1 strain (AID 171);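 also: 0% = growth of vehicle-treated control cultures of the same strain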; conditions: S. cerevisiae mlh1 strain growth inhibition, hits give high values
Procedure, shortened: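 A yeast strain with a defined genetic lesion serves as the test organism. Cultures receive compound or vehicle, and growth is measured.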

[14] = NCI Yeast Anticancer Drug Screen. Data for the sgs1 strain (AID 173);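 also: 0% = growth of vehicle-only control cultures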; conditions: S. cerevisiae sgs1 mutant, hits give high values
Procedure, shortened: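 A genetically defined yeast mutant is incubated with the test compound, and its growth is compared to that of the same strain given vehicle.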

[15] = NCI Yeast Anticancer Drug Screen. Data for the mlh1 rad18 strain (AID 175); conditions: S. cerevisiae mlh1 rad18 strain growth inhibition, hits give high values
Procedure, shortened: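 Steps: expose repair-defective yeast to compound; measure growth; express inhibition against vehicle-treated controls.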

[16] = NCI Yeast Anticancer Drug Screen. Data for the rad18 strain (AID 177); conditions: S. cerevisiae rad18 mutant growth inhibition, hits give high values
Procedure, shortened: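 Measured value is growth inhibition of a yeast strain bearing a DNA repair alteration, referenced to vehicle-treated cells.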

[17] = at 5.0 µM (retest, dose inferred, filed as 0.5)
[18] = at 50.0 µM (retest, dose inferred, filed as 5.0)

Measured: growth inhibition

C=C1CCC(O)C/C1=C/C=C1\CCCC2(C)C1CCC2C(C)CCCC(C)C (stereo not drawn)
active: [3]; at 100.0 µM 73% | [5]; [18] 84% | [6]; [18] 94% | [15]; [18] 93% | [15]; at 50.0 µM 82.9%
inactive: [1]; at 1.2 µM -22% | [1]; at 3.7 µM -3% | [1]; at 11.0 µM -11% | [1]; at 33.0 µM 4% | [1]; at 100.0 µM 49% | [2]; at 1.2 µM -26% | [2]; at 3.7 µM -16% | [2]; at 11.0 µM -12% | [2]; at 33.0 µM -15% | [2]; at 100.0 µM 4% | [3]; at 1.2 µM -16% | [3]; at 3.7 µM -20% | [3]; at 11.0 µM -22% | [3]; at 33.0 µM -8% | [4]; at 1.2 µM -21% | [4]; at 3.7 µM -15% | [4]; at 11.0 µM -7% | [4]; at 33.0 µM -21% | [4]; at 100.0 µM 52% | [5]; at 1.2 µM -18% | [5]; at 3.7 µM -9% | [5]; [17] 13% | [5]; at 11.0 µM 5% | [5]; at 33.0 µM 0% | [5]; at 50.0 µM 51.8% | [5]; at 100.0 µM 30% | [6]; at 1.2 µM -40% | [6]; at 3.7 µM -25% | [6]; [17] 12% | [6]; at 11.0 µM -18% | [6]; at 33.0 µM 2% | [6]; at 50.0 µM -9.05% | [6]; at 100.0 µM -15% | [7]; at 1.2 µM -14% | [7]; at 3.7 µM -27% | [7]; at 11.0 µM -23% | [7]; at 33.0 µM -23% | [7]; at 100.0 µM 38% | [8]; [17] 6% | [8]; [18] 57% | [8]; at 50.0 µM 54.9% | [9]; at 1.2 µM -11% | [9]; at 3.7 µM 8% | [9]; at 11.0 µM 2% | [9]; at 33.0 µM 6% | [9]; at 100.0 µM 39% | [10]; [17] 9% | [10]; [18] 19% | [10]; at 50.0 µM 4.95% | [11]; at 1.2 µM -25% | [11]; at 3.7 µM -23% | [11]; [17] 9% | [11]; at 11.0 µM -27% | [11]; at 33.0 µM -13% | [11]; [18] 69% | [11]; at 50.0 µM 24.1% | [11]; at 100.0 µM 7% | [12]; at 1.2 µM -8% | [12]; at 3.7 µM -14% | [12]; at 11.0 µM -18% | [12]; at 33.0 µM -27% | [12]; at 100.0 µM 22% | [13]; at 1.2 µM -24% | [13]; at 3.7 µM -26% | [13]; at 11.0 µM -26% | [13]; at 33.0 µM -5% | [13]; at 100.0 µM 18% | [14]; at 1.2 µM -23% | [14]; at 3.7 µM -6% | [14]; at 11.0 µM -25% | [14]; at 33.0 µM -13% | [14]; at 100.0 µM 35% | [15]; [17] 11% | [16]; at 1.2 µM -10% | [16]; at 3.7 µM -6% | [16]; at 11.0 µM -8% | [16]; at 33.0 µM 13% | [16]; at 100.0 µM 34%
